# Rows were chosen to be rich in hits. Some 4% of all compounds tested hit in one or more screens of this group.
# VHR inh abs: blocks human VHR1 dual specificity phosphatase. P51452. inhibition, % at 13.3 µM. recombinant VHR phosphatase, pNPP absorbance. hit rate 0.52% among 290,000; in the data active means inhibition above about 50%
# BoNT-A LC inh2: BoNT A light chain protease inhibition | AID 588499 | hit rate 0.17% among 360,000 | multiplex microsphere protease substrate cleavage, flow cytometry | inhibition, % at 10 µM
# BoNT F protease: BoNT F light chain protease inhibition; Multiplex microsphere protease cleavage assay, flow cytometry; inhibition, % at 10 µM; hit rate 0.22% among 360,000; AID 588497; in the data active means inhibition above about 35%, passing the limit was not always enough; inconclusive means no clear call, values can overlap the other calls
# Bead autofluor: flagged as autofluorescent in microsphere protease counterscreen; compound autofluorescence counterscreen, microsphere flow cytometry; stronger effect = higher value; fluorescence intensity (test concentration not listed); hit rate 3.1% among 360,000; in the data active means fluorescence intensity above about 16000; inconclusive means no clear call, values can overlap the other calls
# Anthrax LF inh2: blocks Bacillus anthracis lethal factor protease; multiplex microsphere protease cleavage assay, LF; inhibition, % at 10 µM; hit rate 0.12% among 360,000
# MazEF act: activators of E. coli MazEF toxin-antitoxin RNase; FAM/BHQ RNA-DNA oligo cleavage fluorescence, 5 h; hit rate 0.32% among 350,000; AID 504720; P0AE70; activation, % at 20 µM; in the data active means activation above about 50%
# Numbers stand for hits; - = inactive; ? = inconclusive; . = no result given. Unless noted, no stated cut-off is given here; in the data, active means inhibition above about 30%; inconclusive means no clear call, values can overlap the other calls; inactive means below that.
SMILES,VHR inh abs,BoNT-A LC inh2,BoNT F protease,Bead autofluor,Anthrax LF inh2,MazEF act
O=C(c1cc2ccccc2oc1=O)N1CCN(C(=O)C2CCCO2)CC1 (stereo not drawn),-,-,-,25648,-,-
CC(NS(=O)(=O)c1ccccc1)C(c1cccs1)N1CCN(c2ccccc2)CC1 (stereo not drawn),-,-,-,17711,-,-
CCCCC(c1nc2ccccc2[nH]1)n1c(-c2ccccc2)nc2cc(C)c(C)cc21 (stereo not drawn),.,-,-,-,-,.
C/C=C(\C)CN1CCN(c2cccc(C)c2C)CC1,-,-,-,-,-,-
O=C(Nc1ccc(S(=O)(=O)NCCc2ccccc2)cc1)c1ccco1,-,-,-,23096,-,-
COc1ccc(CCNC(=O)CSc2n[nH]c(N)n2)cc1OC,-,-,-,-,-,-
O=C(Nc1ccc(S(=O)(=O)N2CCOCC2)cc1)c1cc(-c2ccccc2O)n[nH]1,-,-,-,-,-,-
O=C(NCc1cccnc1)c1ccc2c(c1)N(Cc1ccccc1)CCS2,-,-,-,-,-,-
Cc1ccc(CNS(=O)(=O)c2ccc3c(c2)C(C)(C)C(=O)N3C)cc1,-,-,-,-,-,-
Cc1nc2ccccc2c(=O)n1NC(=O)c1cncc(Br)c1,-,-,-,-,-,-
CC(=Nc1ccccc1)C1=C(O)C(Cc2cccc(F)c2)NC1=O (stereo not drawn),.,-,-,-,-,-
COc1ccc(C(=O)C=CNNC(=O)c2ccc(Cl)cc2)cc1,58.3,-,?,-,-,-
CCOc1ccc(CCN2C(=O)C(=O)N([C@@H](Cc3ccc(O)cc3)CN3CCC[C@H]3CN3C(=O)C(=O)NC[C@@H]3Cc3ccc(O)cc3)C[C@@H]2Cc2ccccc2)cc1,.,-,-,-,-,.
NC(=O)N/N=C/c1ccc([N+](=O)[O-])o1,.,-,-,-,-,-
O=C(c1ccco1)N1CCCC(c2nc(-c3ccc(S(=O)(=O)NCc4ccccc4)cc3)no2)C1 (stereo not drawn),-,-,-,22212,-,-
CCc1nc(N2CCCC2)c(C#N)c2c1CCCC2,-,-,-,-,-,-
N#Cc1c(Nc2ccc(Cl)cc2)s[nH]c1=O,-,-,-,-,-,-
O=C(Nc1cccnc1)c1cnn2cccnc12,-,-,-,-,-,-
CS(=O)(=O)N1CCN(c2ccc([N+](=O)[O-])c(N3CCOCC3)c2)CC1,-,.,.,.,.,-
CC(C)(C)OC(=O)N[C@@H](Cc1ccccc1)c1nnc(SCC(=O)c2ccc(Cl)cc2)o1,-,-,-,19238,-,-
CCOC(=O)C1(CCOc2ccccc2)CCN(Cc2ccc(OC)cc2)CC1,.,-,?,-,-,-
Cc1cc(OC(=O)CCNC(=O)OC(C)(C)C)c2c3c(c(=O)oc2c1)CCC3,-,-,-,22958,-,-
C=CCOc1c(Br)cc(C2NC(=O)NC(C)=C2C(C)=O)cc1OCC (stereo not drawn),-,-,-,22042,-,-
CC(C)CCNc1nc(-c2ccco2)c2c(c1C#N)CCCC2,59.0,-,-,-,-,-
CC(=NCc1ccco1)c1c(O)n(C)c(=O)n(C)c1=O,-,-,-,21713,-,-
SMILES,VHR inh abs,BoNT-A LC inh2,BoNT F protease,Bead autofluor,Anthrax LF inh2,MazEF act
COc1cc(/C=N/NC(=O)c2cccnc2)ccc1OC(=O)c1ccc2c(c1)OCO2,-,-,-,-,-,72.2
O=C(CN1C(=O)COc2ccccc21)NCc1ccc(C(=O)O)cc1,-,-,-,22844,-,-
CC(C)n1nnnc1-c1cccc(Cl)c1,-,-,-,17953,-,-
Cc1ccc(N2C(N)=C(C#N)C(c3cccs3)C3=C2CC(C)(C)CC3=O)cc1 (stereo not drawn),-,?,-,23727,-,-
CCNS(=O)(=O)c1ccc(CCC(=O)NCCc2ccc(OC)cc2)cc1,-,-,-,-,-,-
Cc1cc(C)c2c3c(c(-c4ccccc4)n2n1)c(=O)n(C)c(=O)n3C,.,-,-,-,-,-
Cc1cc(C)c(C)c(S(=O)(=O)N2CCC(C(=O)OCC(=O)N3c4ccccc4NC(=O)C3(C)C)CC2)c1C,-,-,-,24651,-,-
COc1ccccc1NC(=O)N(CCN1CCCC1)Cc1cc2cc(C)ccc2[nH]c1=O,.,-,-,23245,-,-
CCCCCCSc1cc(-c2nc3cc(C)ccn3c2NC2CCCCC2)ccc1OC,.,-,-,-,-,-
CCOC(=O)CSc1nc(-c2ccccc2)nc2ccccc12,-,-,-,21864,-,-
Cc1sc(NC(=O)c2ccco2)c(CN2CCN(c3ccccn3)CC2)c1C,-,-,-,23314,-,-
C=CCSc1nc(=O)n2ccccc2n1,-,-,-,-,-,-
CC(C)NCC(O)COc1c(F)cc(Br)cc1F (stereo not drawn),-,-,-,-,-,-
Cc1ccc(NC(=O)CSc2nc(N)c3c4c(sc3n2)CSC(C)(C)C4)cc1,-,-,-,-,-,-
Nc1n[nH]c(C2CCCCC2)n1,-,-,-,-,-,-
CCOc1ccccc1NCc1cc(=O)oc2cc(C)c(O)cc12,55.4,-,-,-,-,-
